According to PubChem BioAssay (Tox21):
Values joined by “and” are separate entries in the source; they are usually repeats but may differ in a detail not shown here. Equal entries are not always repeated. Inconclusive results are not listed. Entries that show only a call come without a potency. Active and inactive are the calls of the source. Unless noted, the call rests on the fitted dose curve.

Tests used:
[1] = Nuclear factor erythroid 2-related factor 2/antioxidant responsive element (Nrf2/ARE) small molecule agonists: qHTS cell viability counter screen in human keratinocytes (AID 1919968; active means well fitted curve in the direction sought with a large enough effect in the repeat runs; an effect the other way counts as inactive or inconclusive; further: nearly all actives have a fitted effect of over 55% in size; further: potency means the concentration at half of the fitted maximal effect)
In short: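 Seed 1,500 KeratinoSens cells per well, then incubate 5 h at 37 C/5% CO2. Add compounds in DMSO and incubate 23 h. Add CellTiter-Fluor, wait 1 h and read fluorescence.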

[2] = Nuclear factor erythroid 2-related factor 2/antioxidant responsive element (Nrf2/ARE) small molecule agonists: luciferase reporter gene qHTS assay in human keratinocytes (AID 1919969); further: nearly all actives have a fitted effect of over 35% in size
[3] = biological target: Gonadotropin-releasing hormone receptor (Homo sapiens) (UniProt P30968); experiment: Human gonadotropin-releasing hormone receptor (GnRHR) small molecule agonists, calcium flux assay in GnRHR-HEK293 cells (AID 1920063); further: nearly all actives have a fitted effect of over 35% in size
In short: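 Cells: HEK293 stably expressing human GnRHR. Steps: overnight (18 h) culture, 1 h calcium dye loading at 37 C, compound addition, kinetic fluorescence read at 480/540 nm. Each compound tested at 15 concentrations in triplicate.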

[4] = biological target: KiSS-1 receptor (Homo sapiens) (UniProt Q969F8); experiment: Human kisspeptin (KISS1R) small molecule agonists, calcium flux assay in KISS1R-HEK293 cells (AID 1920064; active means well fitted curve in the direction sought with a large enough effect in the repeat runs; an effect the other way counts as inactive or inconclusive)
In short: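 Cells plated and incubated 18 h; dye added, 1 h at 37 C; compounds in DMSO pinned in; signal read at 480/540 nm every second for 3 min. Each compound tested at 15 concentrations in triplicate.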

[5] = G protein-coupled receptor (GPCR) small molecule agonists, calcium flux assay: HEK293 wild type cell line counter screen (AID 1920065)
In short: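 Counter-screen of the Tox21 10K library for non-specific calcium release: dye-loaded cells received compounds in DMSO and were monitored by kinetic fluorescence (480/540 nm, 3 min). Fifteen concentrations, run in triplicate.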

[6] = p53 small molecule agonists, cell-based qHTS assay with human liver microsomes (AID 1963577);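 further: p53 response element beta-lactamase reporter cells with liver microsomes plus NADPH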
In short: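 Steps: plate p53RE-bla cells, incubate 5 h at 37 C; add compound in DMSO; add microsomes (0.5 mg/mL final) and NADPH (0.5 mg/mL final); incubate 16 h at 37 C; add LiveBLAzer, 2 h RT; read fluorescence.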

[7] = p53 small molecule agonists, cell-based qHTS assay with rat liver microsomes (AID 1963578)
In short: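 Metabolic activation is supplied by rat liver microsomes with NADPH (each 0.5 mg/mL final). p53RE-bla cells incubate with compound 16 h at 37 C; reporter activity is measured by LiveBLAzer fluorescence.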

[8] = p53 small molecule agonists, cell-based qHTS assay with human liver microsomes: qHTS cell viability counter screen (AID 1963579); further: nearly all actives have a fitted effect of over 45% in size
In short: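 After the 460/530 nm beta-lactamase read, CellTiter-Glo was added to the same wells and luminescence measured after 30 min at room temperature, giving viability of p53RE-bla cells treated 16 h with compounds plus microsomes and NADPH.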

[9] = p53 small molecule agonists, cell-based qHTS assay with rat liver microsomes: qHTS cell viability counter screen (AID 1963580); further: nearly all actives have a fitted effect of over 45% in size
In short: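 Viability is assessed in parallel with the p53 reporter read: HCT-116 p53RE-bla cells receive compounds plus rat microsomes and NADPH (0.5 mg/mL final apiece), incubate 16 h at 37 C, and then CellTiter-Glo luminescence is recorded.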

[10] = p53 small molecule agonists, cell-based qHTS assay: qHTS cell viability counter screen (AID 1963581); further: nearly all actives have a fitted effect of over 45% in size
In short: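 Cells: HCT-116 with p53 response element-driven beta-lactamase. Treatment: 16 h, 37 C, compounds in DMSO. Read: CellTiter-Glo luminescence after 30 min RT.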

[11] = p53 small molecule agonists, cell-based qHTS assay (AID 1963582; active means well fitted activation curve with a large enough effect in the signal ratio in the repeat runs, not every such curve was filed as active; the % refers to the signal ratio)
In short: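 Quantitative HTS in p53RE-bla cells: after a 5 h settling period, compounds delivered in DMSO were left on cells for 16 h at 37 C, and reporter induction was measured as fluorescence following 2 h substrate loading.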

[12] = biological target: 5-hydroxytryptamine receptor 2A (Homo sapiens) (UniProt P28223); experiment: 5-hydroxytryptamine receptor 2A (HTR2A) small molecule antagonists, cell-based qHTS assay (AID 1963586); further: nearly all actives have a fitted effect of over 45% in size
In short: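 Antagonist-mode intracellular calcium assay: DOI (4 nM) added after 5 min compound pre-incubation at room temperature to dye-loaded HTR2A-CHO cells. Fluorescence followed for 3 min, sampled every second.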

[13] = biological target: 5-hydroxytryptamine receptor 2A (Homo sapiens) (UniProt P28223); experiment: 5-hydroxytryptamine receptor 2A (HTR2A) small molecule agonists, cell-based qHTS assay (AID 1963587); further: nearly all actives have a fitted effect of over 30% in size
In short: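 CHO cells stably expressing human HTR2A, plated 18 h, loaded with calcium dye 1 h at 37 C. Agonist mode: compounds added and intracellular calcium fluorescence recorded kinetically for 2 min at 1 sec intervals.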

[14] = biological target: Muscarinic acetylcholine receptor M1 (Homo sapiens) (UniProt P11229); experiment: Cholinergic receptor muscarinic 1 (CHRM1) small molecule antagonists, cell-based qHTS assay (AID 1963588); further: nearly all actives have a fitted effect of over 40% in size; further: potency means the concentration at half of the fitted maximal effect
In short: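 CHRM1-CHO calcium-flux assay, antagonist mode. Cells were seeded 18 h, dye-loaded 1 h at 37 C and given compound for 5 min at RT, then acetylcholine was added at 50nM. FDSS fluorescence was read 3 min; 15 concentrations, three runs.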

[15] = biological target: Muscarinic acetylcholine receptor M1 (Homo sapiens) (UniProt P11229); experiment: Cholinergic receptor muscarinic 1 (CHRM1) small molecule agonists, cell-based qHTS assay (AID 1963589); further: nearly all actives have a fitted effect of over 35% in size
In short: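 Agonist-mode qHTS in CHO cells stably carrying human muscarinic M1. Intracellular calcium is tracked by fluorescence every second after compound transfer; each compound runs at 15 concentrations in three independent runs.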

[16] = cAMP Responsive Elements (CRE) small molecule agonists, cell-based qHTS assay (AID 1963590)
In short: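 Agonist mode qHTS in CRE-bla HEK 293T cells: compounds dosed from DMSO for 3 h at 37 C/5% CO2, followed by LiveBLAzer B/G FRET substrate for 2 h at room temperature.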

[17] = cAMP Responsive Elements (CRE) small molecule antagonists, cell-based qHTS assay (AID 1963591; active means well fitted inhibition curve with a large enough effect in the signal ratio in the repeat runs, not every such curve was filed as active; the % refers to the signal ratio)
In short: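 Antagonist mode: test compounds are co-incubated with the adenylyl cyclase activator NKH477 (0.25 uM final) on CRE-bla HEK293T cells for 3 h at 37 °C, followed by LiveBLAzer substrate loading.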

[18] = biological target: Beta-2 adrenergic receptor (Homo sapiens) (UniProt P07550); experiment: Adrenergic beta2 receptor (ADRB2) small molecule antagonists, cell-based qHTS assay (AID 1963592); further: series mostly up to about 92 µM; nearly all actives have a fitted effect of over 50% in size
In short: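 Cells (CHO, stable ADRB2 overexpression) incubated 18-20hr at 37C; compounds added from DMSO; agonist mix (1nM isoproterenol, 100uM IBMX, 25uM Ro-20-1724) added; 0.5hr RT; d2-cAMP and anti-cAMP-cryptate added; 1hr RT; 665/615 nm read.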

[19] = biological target: D(2) dopamine receptor (Homo sapiens) (UniProt P14416); experiment: Dopamine D2 receptor (DRD2) small molecule agonists, cell-based qHTS assay (AID 1963594); further: nearly all actives have a fitted effect of over 35% in size
In short: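 HEK293 cells stably expressing human DRD2, pre-treated with PDE inhibitor Ro20-1724 (0.1 mM final) and compound 10 min at room temperature, then stimulated with NKH477 (200nM […]) for 30 min. cAMP read by HTRF (665/620 nm).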

[20] = biological target: D(2) dopamine receptor (Homo sapiens) (UniProt P14416); experiment: Dopamine D2 receptor (DRD2) small molecule antagonists, cell-based qHTS assay (AID 1963595; active means well fitted inhibition curve with a large enough effect in the signal ratio in the repeat runs, with a control signal flat; the % refers to the signal ratio)
In short: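 Stable D2 receptor HEK293 line, 24 h after seeding. Compound preincubated 10 min, then quinpirole (12 nM) with forskolin analogue NKH477 (200 nM), 30 min, room temperature. Detection by time-resolved FRET of cAMP.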

Chain of Gonadotropin-releasing hormone receptor (Homo sapiens) (P30968 whole entry, looked up): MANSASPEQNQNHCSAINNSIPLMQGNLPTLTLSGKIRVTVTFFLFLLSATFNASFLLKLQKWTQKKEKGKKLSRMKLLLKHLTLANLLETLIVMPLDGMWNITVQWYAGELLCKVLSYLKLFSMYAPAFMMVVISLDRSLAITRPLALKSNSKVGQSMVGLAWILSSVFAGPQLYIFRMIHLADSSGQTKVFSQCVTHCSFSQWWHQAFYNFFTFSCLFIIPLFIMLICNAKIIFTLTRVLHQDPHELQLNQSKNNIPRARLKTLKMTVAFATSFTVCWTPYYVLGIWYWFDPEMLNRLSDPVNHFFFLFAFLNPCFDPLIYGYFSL
Chain of D(2) dopamine receptor (Homo sapiens) (P14416 whole entry, looked up): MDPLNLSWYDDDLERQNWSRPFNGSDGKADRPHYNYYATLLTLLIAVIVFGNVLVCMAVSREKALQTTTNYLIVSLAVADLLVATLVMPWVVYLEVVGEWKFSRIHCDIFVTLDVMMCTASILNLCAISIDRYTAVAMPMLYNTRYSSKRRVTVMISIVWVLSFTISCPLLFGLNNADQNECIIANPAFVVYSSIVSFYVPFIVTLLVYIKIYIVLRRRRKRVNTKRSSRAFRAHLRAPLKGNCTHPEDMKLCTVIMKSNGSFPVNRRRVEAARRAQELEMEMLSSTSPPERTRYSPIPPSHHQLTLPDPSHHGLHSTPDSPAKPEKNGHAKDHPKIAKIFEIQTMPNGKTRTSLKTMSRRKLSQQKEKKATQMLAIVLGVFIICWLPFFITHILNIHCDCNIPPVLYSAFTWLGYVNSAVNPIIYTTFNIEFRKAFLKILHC
Chain of Beta-2 adrenergic receptor (Homo sapiens) (P07550 whole entry, looked up): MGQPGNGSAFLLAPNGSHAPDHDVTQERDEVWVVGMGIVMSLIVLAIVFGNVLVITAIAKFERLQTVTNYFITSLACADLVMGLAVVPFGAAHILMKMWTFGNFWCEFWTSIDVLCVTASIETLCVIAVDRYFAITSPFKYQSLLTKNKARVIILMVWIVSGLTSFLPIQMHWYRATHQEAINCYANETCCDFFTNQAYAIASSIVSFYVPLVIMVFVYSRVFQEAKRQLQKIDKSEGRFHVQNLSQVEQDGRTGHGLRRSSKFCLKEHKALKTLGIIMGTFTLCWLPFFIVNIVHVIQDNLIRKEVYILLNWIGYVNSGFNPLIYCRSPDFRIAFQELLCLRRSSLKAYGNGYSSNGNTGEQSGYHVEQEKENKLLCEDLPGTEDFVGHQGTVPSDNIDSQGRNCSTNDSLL
Chain of Muscarinic acetylcholine receptor M1 (Homo sapiens) (P11229 whole entry, looked up): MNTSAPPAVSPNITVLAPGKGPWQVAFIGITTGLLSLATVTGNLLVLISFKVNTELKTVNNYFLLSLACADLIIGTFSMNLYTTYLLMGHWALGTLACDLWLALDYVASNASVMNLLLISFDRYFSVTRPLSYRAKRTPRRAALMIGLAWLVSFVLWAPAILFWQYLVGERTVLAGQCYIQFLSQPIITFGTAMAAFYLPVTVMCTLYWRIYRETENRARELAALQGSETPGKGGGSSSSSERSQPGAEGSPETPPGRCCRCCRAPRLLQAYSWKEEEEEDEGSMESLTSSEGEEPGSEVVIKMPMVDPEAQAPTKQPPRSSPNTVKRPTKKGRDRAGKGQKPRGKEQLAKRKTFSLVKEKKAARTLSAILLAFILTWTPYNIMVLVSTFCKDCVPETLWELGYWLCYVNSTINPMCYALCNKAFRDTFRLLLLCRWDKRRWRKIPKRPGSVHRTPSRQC
Chain of 5-hydroxytryptamine receptor 2A (Homo sapiens) (P28223 whole entry, looked up): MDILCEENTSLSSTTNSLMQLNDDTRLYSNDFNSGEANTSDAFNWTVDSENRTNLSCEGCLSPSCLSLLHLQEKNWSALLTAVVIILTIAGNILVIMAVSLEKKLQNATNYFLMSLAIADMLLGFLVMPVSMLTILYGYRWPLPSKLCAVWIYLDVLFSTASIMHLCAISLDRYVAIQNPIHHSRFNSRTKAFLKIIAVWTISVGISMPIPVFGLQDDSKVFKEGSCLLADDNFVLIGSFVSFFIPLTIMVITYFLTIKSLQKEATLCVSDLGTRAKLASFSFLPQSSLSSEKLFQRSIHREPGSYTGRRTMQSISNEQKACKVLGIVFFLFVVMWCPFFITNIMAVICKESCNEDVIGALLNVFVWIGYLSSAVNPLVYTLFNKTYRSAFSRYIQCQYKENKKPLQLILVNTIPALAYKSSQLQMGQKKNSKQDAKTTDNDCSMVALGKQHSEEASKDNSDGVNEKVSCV
Chain of KiSS-1 receptor (Homo sapiens) (Q969F8 whole entry, looked up): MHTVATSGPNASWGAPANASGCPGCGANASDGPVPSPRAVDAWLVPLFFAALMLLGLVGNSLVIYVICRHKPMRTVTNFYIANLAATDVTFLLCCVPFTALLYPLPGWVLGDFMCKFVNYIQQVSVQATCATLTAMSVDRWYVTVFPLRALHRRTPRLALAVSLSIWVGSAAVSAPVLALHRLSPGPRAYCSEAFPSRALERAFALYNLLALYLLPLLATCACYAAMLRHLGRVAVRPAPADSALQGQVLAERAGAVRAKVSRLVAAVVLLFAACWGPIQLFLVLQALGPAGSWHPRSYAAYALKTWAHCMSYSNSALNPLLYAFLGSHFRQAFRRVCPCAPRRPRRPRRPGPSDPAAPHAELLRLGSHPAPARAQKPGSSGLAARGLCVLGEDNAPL

| SMILES | Potency [1] | Potency [2] | Potency [3] | Potency [4] | Potency [5] | Potency [6] | Potency [7] | Potency [8] | Potency [9] | Potency [10] | Potency [11] | Potency [12] | Potency [13] | Potency [14] | Potency [15] | Potency [16] | Potency [17] | Potency [18] | Potency [19] | Potency [20] |
| --- | --- | --- | --- | --- | --- | --- | --- | --- | --- | --- | --- | --- | --- | --- | --- | --- | --- | --- | --- | --- |
| C=CCN1C[C@H](C)N([C@H](c2ccc(C(=O)N(CC)CC)cc2)c2cccc(OC)c2)C[C@H]1C | inactive | inactive | inactive | inactive | inactive | inactive | inactive | inactive | inactive | inactive | inactive | inactive | inactive | 2590 nM (active) | inactive | inactive | inactive | inactive | inactive | inactive |
| CC1(C)[C@H](C(=O)O[C@H](C#N)c2cccc(Oc3ccccc3)c2)[C@@H]1C=C(Br)Br | inactive | inactive | inactive | inactive | inactive | inactive | inactive | inactive | inactive | inactive | inactive | inactive | inactive | inactive | inactive | inactive | inactive | inactive | inactive | inactive |
| C=C(C)CCl | inactive | inactive | inactive | inactive | inactive | inactive | inactive | inactive | inactive | inactive | inactive | inactive | inactive | inactive | inactive | inactive | inactive | inactive | inactive | inactive |
| CCN(C)N=O | inactive | inactive | inactive | inactive | inactive | inactive | inactive | inactive | inactive | inactive | inactive | inactive | inactive | inactive | inactive | inactive | inactive | inactive | inactive | inactive |
| OCC(Br)CBr (centres undefined) | inactive | inactive | inactive | inactive | inactive | inactive | inactive | inactive | inactive | inactive | inactive | inactive | inactive | inactive | inactive | inactive | inactive | inactive | inactive |  |
| ClC1=C(Cl)C2(Cl)C3C(Cl)C=CC3C1(Cl)C2(Cl)Cl (centres undefined) | 27.4 µM (active) and 61.1 µM (active) | inactive | inactive | inactive | inactive | inactive | inactive | inactive | inactive | inactive | inactive | inactive | inactive | inactive | inactive | inactive | inactive | inactive | inactive | inactive |
| C[N+](=O)[O-] | inactive | inactive | inactive | inactive | inactive | inactive | inactive | inactive | inactive | inactive | inactive | inactive | inactive | inactive | inactive | inactive | inactive | inactive | inactive | inactive |
| CC(=O)[C@H]1CC[C@H]2[C@@H]3CC[C@H]4C[C@](C)(O)CC[C@]4(C)[C@H]3CC[C@]12C | inactive | inactive | inactive | inactive | inactive | inactive | inactive | inactive | inactive | inactive | inactive | inactive | inactive | inactive | inactive | inactive | inactive | inactive | inactive | inactive |
| O=C1CC(=O)NC(=O)N1 | inactive | inactive | inactive | inactive | inactive | inactive | inactive | inactive | inactive | inactive | inactive | inactive | inactive | inactive | inactive | inactive | inactive | inactive | inactive | inactive |
| c1cc2c3c(cccc3c1)CC2 | inactive | inactive | inactive | inactive | inactive | inactive | inactive | inactive | inactive | inactive | inactive | inactive | inactive | inactive | inactive | inactive | inactive | inactive | inactive | inactive |
| O=Cc1ccco1 | inactive | inactive | inactive | inactive | inactive | inactive | inactive | inactive | inactive | inactive | inactive | inactive | inactive | inactive | inactive | inactive | inactive | inactive | inactive | inactive |
| CCc1ccccc1C | inactive | inactive | inactive | inactive | inactive | inactive | inactive | inactive | inactive | inactive | inactive | inactive | inactive | inactive | inactive | inactive | inactive | inactive | inactive | inactive |
| CC[C@H](N)c1ccccc1 | inactive | inactive | inactive | inactive | inactive | inactive | inactive | inactive | inactive | inactive | inactive | inactive | inactive | inactive | inactive | inactive | inactive | inactive | inactive | inactive |
| CC(C)OC(=O)Nc1ccccc1 | inactive | inactive | inactive | inactive | inactive | inactive | inactive | inactive | inactive | inactive | inactive | inactive | inactive | inactive | inactive | inactive | inactive | inactive | inactive | inactive |
| Cc1ncc2n1-c1ccc(Cl)cc1C(c1ccccc1F)=NC2 | inactive | inactive | inactive | inactive | inactive | inactive | inactive | inactive | inactive | inactive | inactive | inactive | inactive | inactive | inactive | inactive | inactive | inactive | inactive | inactive |
